Compound activity: PubChem BioAssay, National Center for Advancing Translational Sciences (NCATS)
Compounds with a hit are over-represented: about 12% of the library has one in this group of screens.
G9a block = qHTS Assay for Inhibitors of Histone Lysine Methyltransferase G9a; Histone-lysine N-methyltransferase EHMT2 (Homo sapiens), Q96KQ7; G9a H3K9 monomethylation, AlphaScreen, 2 h; hit rate 8.8% among 350,000; AID 504332, 2011; Potency, µM (series often up to 102 µM), for the others: top-dose activity, negative = inhibition, actives largely listed as inhibitors; note: % is set by controls: 0 for no effect and ±100 for the full control effect; nearly all actives have a fitted effect of over 75% in size
Target sequence (Q96KQ7 913-1193 limits assumed): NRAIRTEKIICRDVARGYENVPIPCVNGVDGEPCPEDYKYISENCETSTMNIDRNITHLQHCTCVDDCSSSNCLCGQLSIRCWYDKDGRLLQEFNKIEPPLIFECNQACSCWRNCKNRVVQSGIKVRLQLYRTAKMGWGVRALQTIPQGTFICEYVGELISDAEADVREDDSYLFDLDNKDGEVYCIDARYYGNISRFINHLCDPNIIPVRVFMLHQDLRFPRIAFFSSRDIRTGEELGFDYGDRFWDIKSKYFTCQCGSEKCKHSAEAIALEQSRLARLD
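Chemiluminescent proximity detection of H3K9 monomethylation, read after 10 min bead incubation in the dark. Reaction: 20 nM G9a, 500 nM biotin-H3K9 peptide, 20 uM SAM cofactor, 2 h, room temperature, following 15 min enzyme-compound preincubation.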
BAZ2B block = qHTS Assay for Inhibitors of BAZ2B; Bromodomain adjacent to zinc finger domain protein 2B (Homo sapiens), Q9UIF8; AlphaScreen BAZ2B-H3K14Ac peptide displacement; AID 504333, 2011; Potency, µM (series often up to 114 µM), for inactives: at the top dose activity change, negative = inhibition, most hits filed as inhibitors; hit rate 4.4% among 360,000; note: % is set by controls: 0 for no effect and ±100 for the full control effect; nearly all actives have a fitted effect of over 60% in size
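AlphaScreen luminescence quantifies BAZ2B engagement of H3K14Ac peptide; the protein and biotinylated peptide are both at 50 nM final, buffer PBS pH 7.4 with 0.01% Tween-20, all steps at room temperature.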
Sfp PPTase inh = qHTS Assay for Inhibitors of Bacillus subtilis Sfp phosphopantetheinyl transferase (PPTase); hit rate 3.5% among 310,000; Biochemical Sfp PPTase activity, qHTS; Potency, µM, without a hit: largest response in the series, negative = inhibition, actives largely listed as inhibitors; 4'-phosphopantetheinyl transferase ffp (Bacillus subtilis), Q9F4F7; AID 1490, 2009;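 note: the enzyme is Sfp with the accession as filed and its product quenches rhodamine fluorescence; 0% = enzyme reaction without inhibitor and -100% = no enzyme wells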
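Compounds were incubated with enzyme (final 15 nM) for 15 min at room temperature before substrate addition started the reaction. Fluorescence at 525 nm excitation, 598 nm emission was recorded immediately and after 30 minutes.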
JMJD2A Tudor = qHTS Assay for Inhibitors of JMJD2A-Tudor Domain; hit rate 4.4% among 390,000; AID 504339, 2011; AlphaScreen JMJD2A-Tudor / H3K4me3 peptide binding; Lysine-specific demethylase 4A (Homo sapiens), O75164; Potency, µM (doses to about 114 µM), without a hit: at the highest dose activity change, negative = inhibition, actives largely listed as inhibitors; note: % is set by controls: 0 for no effect and ±100 for the full control effect; nearly all actives have a fitted effect of over 50% in size
HP1b binding inh = HTS for Inhibitors of HP1-beta Chromodomain Interactions with Methylated Histone Tails. Chromobox protein homolog 1 (Homo sapiens), P83916. AlphaScreen HP1-beta / biotin-H3K9me3 peptide binding. Potency, µM (series often up to 114 µM), for the others: top-dose activity change, negative = inhibition, most hits filed as inhibitors. hit rate 0.56% among 390,000; note: nearly all actives have a fitted effect of over 70% in size
Target sequence (P83916 whole entry, looked up): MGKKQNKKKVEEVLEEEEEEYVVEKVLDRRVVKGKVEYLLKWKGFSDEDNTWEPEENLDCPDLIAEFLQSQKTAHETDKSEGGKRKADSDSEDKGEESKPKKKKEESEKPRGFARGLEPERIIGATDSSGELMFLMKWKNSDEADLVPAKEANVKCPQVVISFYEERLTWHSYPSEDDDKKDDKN
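HP1-beta protein (50 nM final) preincubated 30 min at room temperature with biotinylated H3(1-18)K9me3 peptide (50 nM) in PBS pH 7.4, 0.01% Tween-20, then compound added for 30 min. AlphaScreen streptavidin donor/nickel chelate acceptor beads (10 ug/mL final), 30 min dark, luminescence read.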
Starred values were filed as active, the others as inactive; ? = inconclusive; · = no result given; ! = not active in a repeat; [ ] = remark or other dose. Calls come from the whole dose curve; as a rule, active = well fitted curve in the direction sought with a large enough effect; inconclusive = small, poorly fitted or top-dose-only effect, or another doubt; inactive = no such curve, though single readings can be large; an effect the other way counts as inactive or inconclusive. Potency is the fitted concentration of half-maximal effect.

SMILES	G9a block	BAZ2B block	Sfp PPTase inh	JMJD2A Tudor	HP1b binding inh
CCOC(=O)CCC(NC(=O)CC(=O)NC(CCC(=O)OCC)C(=O)OCC)C(=O)OCC (centres undefined)	71µM*	-28%	4%	2%	46%
CCN(CC)S(=O)(=O)c1ccc(N2CCOCC2)c(NC(=O)CNCCc2ccccc2)c1	11µM*	50µM*	-11%	40µM*	-24%[57 µM]
CN1CCN(NC(=O)c2ccc(COc3ccccc3Br)o2)CC1	-34%	-17%	-10%	-8%	23%
O=C(NCCc1ccccc1)c1ccc2nc3cc(Cl)ccc3c(=O)n2c1	16%	5%	11%	-8%	24%
NC1=NC(=O)S/C1=C\c1ccc(F)cc1	14%	-9%	3%	-10%	19%
CCCN(CCC)S(=O)(=O)c1ccc(C(=O)Nc2nnc(CSC)o2)cc1	-31%	?	20%	50µM*	-9%
COc1cc(N2C(=O)C=CC2=O)ccc1N1C(=O)C=CC1=O	·	·	·	4.5µM*	?
O=c1oc2ccccc2cc1-c1nnc(Nc2ccc(Cl)cc2Cl)s1	10%[59 µM]	3%	·	-24%	12%
COc1cc(N/N=C(\C)c2ccc(N)cc2)nc(-c2ccccc2)n1	45µM*	32µM*	15%	-34%	3%
Cc1cc(=O)c2c(O)c3c(O)cc(=O)c4c3c3c(cc(O)c1c23)C(C)(C)C=4O	·	·	56µM*!	·	·
C#CCOCCOCCOCCNc1nc(N2CCN(C(=O)CCCCCCCCCCNC(=O)[C@H](CO)n3cc(CCCSC)nn3)CC2)nc(N2CCN(C(=O)CCCCCCCCCCNC(=O)[C@H](CCCN=C(N)N)n3cc(C[C@@H](C)CC)nn3)CC2)n1	9%[2.33 µM]	?	·	79µM*	-31%
COc1ccc(C(=O)NC(=S)NNC(=O)c2ccc(NC(C)=O)cc2)cc1Br	40µM*	-2%	9%	-15%	12%
Cc1ccc(NNC(=O)C(O)(c2cccc(C(F)(F)F)c2)c2cccc(C(F)(F)F)c2)cc1	32µM*	-28%	15%	-24%	13%
O=C(CSc1ccc(-c2ccco2)nn1)NC1CCCC1	?	2%	-20%	8%	29%
CCCCCC#CCC#CCC#CCC#CCCCC(=O)O	10µM*	4µM*	-15%	·	·
CSCC[C@H](N)C(=O)N[C@@H](CCC(=O)O)C(=O)N[C@H](C(=O)NCC(=O)N[C@@H](Cc1c[nH]c2ccccc12)C(=O)N[C@@H](Cc1ccc(O)cc1)C(=O)N[C@@H](CCCNC(=N)N)C(=O)N[C@@H](CO)C(=O)N1CCC[C@H]1C(=O)N[C@@H](Cc1ccccc1)C(=O)N[C@@H](CO)C(=O)N[C@@H](CCCNC(=N)N)C(=O)N[C@H](C(=O)N[C@H](C(=O)N[C@@H](Cc1cnc[nH]1)C(=O)N[C@@H](CC(C)C)C(=O)N[C@@H](Cc1ccc(O)cc1)C(=O)N[C@@H](CCCNC(=N)N)C(=O)N[C@@H](CC(N)=O)C(=O)NCC(=O)N[C@@H](CCCCN)C(=O)O)C(C)C)C(C)C)C(C)C	·	·	13%	·	·
CCOC(=O)c1cnc2c(OC)cccc2c1N1CCN(c2ccc(OC)cc2)CC1	?	11µM*	?	-17%[11.4 µM]	?
Cc1[nH]cnc1CSCc1ccc(Cl)cc1	25µM*	?	0%	-20%	32%
CN(C)c1cccc(C(=O)N/N=C/c2ccccc2F)c1	-35%	-33%	5%	-19%	-6%
COc1ccc(CCNC(=O)CNCC2CCCCC2)cc1OC	-4%	56µM*	-24%	25µM*	?
CC1CCCC(C)N1/N=C/c1ccccc1Br (centres undefined)	15%[2.33 µM]	?	7%	?	?
O=[N+]([O-])c1cc([N+](=O)[O-])c(Oc2c(Cl)cccc2Cl)cc1NN1CCCCC1	25µM*	?	8%	?	?
Cc1cc(NC(=O)c2ccccc2)sc1C	16µM*	?	50µM*	-13%[11.4 µM]	14%
NC1=NN=C(c2ccc3c(c2)OCCO3)CS1	?	-21%	79µM*	-26%	-5%
CCOc1ccc(N2C(=O)C3C(c4ccc(OC)cc4OC)NC(CCSC)(C(=O)OC)C3C2=O)cc1 (centres undefined)	13%	-33%	17%	-13%	17%
SMILES	G9a block	BAZ2B block	Sfp PPTase inh	JMJD2A Tudor	HP1b binding inh
COc1ccc(-c2csc(N(CCCN3CCOCC3)C(=O)c3ccco3)n2)cc1	2%[59 µM]	?	-22%	100µM*	?
NC(=O)CC(NC(=O)Cc1ccc(Br)cc1)c1ccc(NCC2CC2)c([N+](=O)[O-])c1 (centres undefined)	11%[59 µM]	1%	-20%	-21%	40%
CC1(C)CC(=O)C(CS(=O)(=O)c2ccccc2)=C(Cl)C1	?	-7%	1%	7%	57%
Cc1ccc(S(=O)(=O)Nc2cc(C(F)(F)F)ccc2N2CCOCC2)cc1	?	1%	1%	-7%[57.1 µM]	-2%
O=C1CN(C(=O)c2cccc(Br)c2)c2ccccc2N1	3%	-2%	2%	-12%	10%
N#CC1=C(N)SC(N)=C(C#N)C1c1cccc(O)c1	?	?	79µM*	?	4%
COc1cc(C(=O)O)nc2ccc([N+](=O)[O-])cc12	18µM*	50µM*	10µM*	-17%[11.4 µM]	23%
Cc1nc2sccn2c(=O)c1S(=O)(=O)NCc1ccccc1	18%	3%	15%	-7%	48%
CCCCn1c(=O)nc2n(-c3ccc(Cl)cc3)c3ccccc3cc-2c1=O	40µM*	7%	-28%	4%	34%
COCCNC(=O)C(=O)NNS(=O)(=O)c1ccc(Cl)cc1	·	18%	-4%	-1%	45%
COc1ccc(N2CCN(C(C)C(=O)N(C)Cc3ccccc3)CC2)cc1 (centres undefined)	50µM*	-13%	8%	-21%	-10%
O=C(NCCCC1CCCC1)C1CCC(=O)N(Cc2cccc(C(F)(F)F)c2)C1 (centres undefined)	?	-5%	-1%	-11%	12%
COC(=O)CCC/C=C1/SCC(NC(=O)c2ccccc2)C1=O (centres undefined)	45µM*	?	?	-35%	-18%
Cc1ccc(C(=O)NCC(=O)NCC(c2cccs2)N2CCOCC2)cc1C (centres undefined)	6%	-7%	·	-12%	42%
Nc1nc(SC2c3cccc4cccc(c34)C2NS(=O)(=O)c2ccccc2)n[nH]1 (centres undefined)	3.2µM*	?	3%	-22%[57.1 µM]	?
CCCNC(=O)c1ccc(-c2nc3ccccc3s2)s1	22%	4.5µM*	-13%	-24%	21%
Cc1ccc(S(=O)(=O)Nc2ccccc2)cc1C(=O)N1CCCC1	·	-1%	7%	-3%	18%
O=C1c2ccccc2-c2onc3ccc(Oc4ccccc4)c1c23	8.9µM*	?	1%	?	-27%
Cc1[nH]c(=O)[nH]c(=O)c1S(=O)(=O)N1CCCC(C(=O)NCCc2ccccc2)C1 (centres undefined)	-39%	4%	24%	-10%	20%
